Laboratory results taken from PubChem BioAssay AID819 (Columbia University Molecular Screening Center, 2007).
The whole screen tested about 94,000 compounds, of which about 280 (0.3%) were called active.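 Rule for the calls: active = activation above 40%, about the mean plus 3 SD, also judged a hit on visual image review; inconclusive = activation above 40% but not a hit on visual review; inactive = activation not above 40% and no visual hit.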 The list comes from a sample in which actives are over-represented; it also holds similar structures and randomly drawn compounds.

Assay: enhancers of NFkB p65 translocation in HUVEC – imaging, IL-1B stimulus, high-content imaging, primary screen (AID 819);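 note: percent activation is computed from the nuclear over cytoplasmic p65 intensity ratio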
Details: HUVEC IL-1B NFkB p65 nuclear translocation imaging; at 2 µM; active compounds read high

activation, active:
Cc1[nH][nH]c(=O)c1C(c1ccc(-c2ccc(Cl)cc2)o1)c1c(C)[nH][nH]c1=O 49.6%
CCOc1ccccc1/C=c1\sc2nc(-c3ccco3)nn2c1=O 53.9%
Brc1cnc(N2CCCC2)nc1N1CCCCC1 41.1%
O=C(CN1C(=O)NC2(CCCC2)C1=O)Nc1ccc(F)c(F)c1F 40.4%
N#Cc1ccc(Oc2cc(C(F)(F)F)nc(-c3ccccn3)n2)cc1 49.2%

activation, inactive:
CCOC(=O)c1c(NC(=O)CCC(=O)NCc2ccco2)sc2c1CCCC2 1.18%
c1ccc(-c2csc(N3CCc4ccccc4C3)n2)cc1 -1.32%
COCC(C)NC(=O)c1ccc(-n2nc(C(F)(F)F)cc2-c2cccs2)cc1 (stereo not given) 15.7%
CCN(CC)CCNc1ccc(Cl)cc1[N+](=O)[O-] 11.6%
CCOC1CS(=O)(=O)CC1OCC (stereo not given) 12.8%
CC(=O)NS(=O)(=O)c1ccc(NC(=S)NC(=O)C(C)(C)C)cc1 4.05%
Cc1ccc(-c2cc(C(=O)Nc3nn[nH]n3)c3ccccc3n2)c(C)c1 -7.54%
O=C(CN1CCSCC1)N/N=C/c1ccc(F)cc1F 6.22%
CCOc1ccc(-c2c(C)n([O-])c3c([n+]2=O)CCCC3)cc1 0.86%
O=C(CSCc1ccc([N+](=O)[O-])cc1)Nc1cccc(C(=O)Nc2ccccc2C(=O)O)c1 7.87%
CCOCCOCCC(C(=O)O)P(=O)(c1ccccc1)c1ccccc1 (stereo not given) 2.8%
CC(C)OC(=O)c1c(NC(=O)c2ccco2)sc2c1CCCC2 -2.72%
O=C(c1ccc(Cl)cc1)c1cnc(Nc2ccccc2)s1 -1.4%
CN(C)/C(CN1CCCCC1)=C1\N=C(c2ccccc2)OC1=O 13.1%
CCOc1ccccc1C(=O)NCc1ccco1 8.02%
Cc1nc2c(-c3ccc(F)cc3)c(C)nn2c(C)c1CCC(=O)NCc1ccco1 -8.14%
Cc1cc(-c2ccccc2)n2nc(C)c(-c3ccccc3)c2n1 -2.27%
CCCCNC(=O)CCn1c(=S)[nH]c2cc3c(cc2c1=O)OCO3 -3.47%
Cc1cc(Nc2ccccc2)nc(N)n1 19.9%
Nc1ccc(-c2sc(N)nc2-c2ccccc2)cc1 -1.63%
CC(=O)NC1=NN(C(C)=O)C(C)(c2ccc(Cl)s2)S1 (stereo not given) -0.11%
COC(=O)CSc1nnc(-c2cccnc2)o1 -7.95%
COc1ccc(CC(=O)c2ccc(O)cc2O)cc1OC 3.51%
CN(C)c1ccc(NC(=S)N(CCc2ccccc2)C2CC(=O)N(c3c(Cl)cccc3Cl)C2=O)cc1 (stereo not given) -17.7%
Cc1ccc2nc(-c3ccccc3)cc(C(=O)O)c2c1 1.92%
O=C(Cc1ccccc1)Nc1c(C(=O)N2CCCCCC2)cnn1-c1ccccc1 -2.59%
COc1cnc(SCc2ccc(Cl)c(Cl)c2)nc1Cl 20.1%
Cc1ccc(OCC(=O)Nc2cccc3c2CCCC3)cc1C 13.2%
COC(=O)c1c(NC(=O)c2cccs2)sc2c1CCCC2 -38.1%
CCOC(=O)c1c(NC(=O)CSc2nnc(C)c(=O)[nH]2)sc2c1CCC2 -7.67%
CC1CCc2c(c3ccccc3[nH]c2=O)O1 (stereo not given) -2.19%
Cc1ccc2[nH]c(=O)c(CN(CCCN(C)C)C(=O)Nc3cccc(Cl)c3)cc2c1 20.3%
CCOC(=O)C1=C(c2ccccc2)N=C2SCC(=O)N2C1c1ccc(O)c(OC)c1 (stereo not given) 22.6%
O=C(Cc1ncc(C(F)(F)F)cc1Cl)Nc1cccc(Br)c1 13.4%
COc1ccc(C(=O)n2nc(-c3ccc(C)cc3)nc2N)cc1OC -6.6%
O=C(COc1ccc2ccccc2c1)N1CCN(C(=O)c2cccs2)CC1 -12.1%
COc1ccc(OCC(=O)NN2Cc3ccccc3C2=N)cc1 12.3%
COc1ccccc1OCCNc1cc(N2CCOCC2)ccc1[N+](=O)[O-] 7.12%
O=C(N/N=C/C=C/c1ccccc1)C1CC1(c1ccccc1)c1ccccc1 (stereo not given) 4.51%
O=[N+]([O-])c1ccc(Oc2ccc(F)cc2Br)c2ccncc12 -1.85%
NS(=O)(=O)c1ccc(Nc2nc(-c3ccccc3)cs2)cc1 -18.6%
Cc1c(Br)cc(C(=O)N2CCCCCC2)c(C)c1C 11.9%
O=C(Nc1ccccc1[N+](=O)[O-])C1C(c2ccccc2)=C1c1ccccc1 -5.91%
N#Cc1cc([N+](=O)[O-])ccc1Oc1cccc(/C=N/NC(=O)c2ccc(Cl)cc2)c1 1.88%
COCc1cc(C(C)=O)ccc1OC 2.42%
CCCC(=O)NC(Nc1ccccc1OC)C(Cl)(Cl)Cl (stereo not given) -10.4%
O=C(O)c1ccccc1-c1ccccc1C(=O)Nc1cccc2ccccc12 8.14%
COc1ccc(NC(=O)CSc2nc(N)c(-c3ccccc3)c(=O)[nH]2)cc1 8.34%
Cc1ccccc1-n1c(C)cc(/C=N/NC(=O)c2ccc(CN3CCOCC3)cc2)c1C 20.5%
O=S(=O)(c1ccc(F)cc1)n1ccc(-c2cnc(-c3ccccc3)s2)n1 5.1%
OCCN(Cc1ccccc1)Cc1ccc(Cl)cc1 -4.34%
COc1ccc(OC)c(C(=O)c2coc3ccc(O)c(CN4CCOCC4)c23)c1 -5.05%
CC(C(=O)Nc1ccc(F)c(F)c1F)N1CCCCCC1 (stereo not given) 24.8%
Cc1ccc(NC(=S)N/N=C2/CCCc3c(C)cc(C)cc32)cc1 10.5%
O=C(c1ccc2c(c1)OCO2)N1CCOCC1 -1.72%
